# Assay results: the supplement of paper PMC11001985
# Values without a mark were called inactive.
# Compound: C#CCNC(=O)CCSSCCC(=O)NCCc1ccc(C=O)c(C=O)c1
# Test: lysine labeling ratio R10:1 (500 µM / 50 µM probe), SILAC-ABPP in living cells; higher = lower intrinsic lysine reactivity toward the probe, active = 2 or less
# Details: HeLa; probe concentrations 500 vs 50 µM
# How it was run: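 For each lysine, R is the median over forward and reverse replicates of the filtered median MS1 peptide ratio of high probe to low probe. The probe, an alkyne-tagged, disulfide-linked lysine probe, was given at 500 µM or 50 µM to living SILAC light and heavy HeLa cells in PBS at room temperature, with label swaps. Values are capped at 20.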
# Chain of UniProt Q15149 (Q15149 whole entry): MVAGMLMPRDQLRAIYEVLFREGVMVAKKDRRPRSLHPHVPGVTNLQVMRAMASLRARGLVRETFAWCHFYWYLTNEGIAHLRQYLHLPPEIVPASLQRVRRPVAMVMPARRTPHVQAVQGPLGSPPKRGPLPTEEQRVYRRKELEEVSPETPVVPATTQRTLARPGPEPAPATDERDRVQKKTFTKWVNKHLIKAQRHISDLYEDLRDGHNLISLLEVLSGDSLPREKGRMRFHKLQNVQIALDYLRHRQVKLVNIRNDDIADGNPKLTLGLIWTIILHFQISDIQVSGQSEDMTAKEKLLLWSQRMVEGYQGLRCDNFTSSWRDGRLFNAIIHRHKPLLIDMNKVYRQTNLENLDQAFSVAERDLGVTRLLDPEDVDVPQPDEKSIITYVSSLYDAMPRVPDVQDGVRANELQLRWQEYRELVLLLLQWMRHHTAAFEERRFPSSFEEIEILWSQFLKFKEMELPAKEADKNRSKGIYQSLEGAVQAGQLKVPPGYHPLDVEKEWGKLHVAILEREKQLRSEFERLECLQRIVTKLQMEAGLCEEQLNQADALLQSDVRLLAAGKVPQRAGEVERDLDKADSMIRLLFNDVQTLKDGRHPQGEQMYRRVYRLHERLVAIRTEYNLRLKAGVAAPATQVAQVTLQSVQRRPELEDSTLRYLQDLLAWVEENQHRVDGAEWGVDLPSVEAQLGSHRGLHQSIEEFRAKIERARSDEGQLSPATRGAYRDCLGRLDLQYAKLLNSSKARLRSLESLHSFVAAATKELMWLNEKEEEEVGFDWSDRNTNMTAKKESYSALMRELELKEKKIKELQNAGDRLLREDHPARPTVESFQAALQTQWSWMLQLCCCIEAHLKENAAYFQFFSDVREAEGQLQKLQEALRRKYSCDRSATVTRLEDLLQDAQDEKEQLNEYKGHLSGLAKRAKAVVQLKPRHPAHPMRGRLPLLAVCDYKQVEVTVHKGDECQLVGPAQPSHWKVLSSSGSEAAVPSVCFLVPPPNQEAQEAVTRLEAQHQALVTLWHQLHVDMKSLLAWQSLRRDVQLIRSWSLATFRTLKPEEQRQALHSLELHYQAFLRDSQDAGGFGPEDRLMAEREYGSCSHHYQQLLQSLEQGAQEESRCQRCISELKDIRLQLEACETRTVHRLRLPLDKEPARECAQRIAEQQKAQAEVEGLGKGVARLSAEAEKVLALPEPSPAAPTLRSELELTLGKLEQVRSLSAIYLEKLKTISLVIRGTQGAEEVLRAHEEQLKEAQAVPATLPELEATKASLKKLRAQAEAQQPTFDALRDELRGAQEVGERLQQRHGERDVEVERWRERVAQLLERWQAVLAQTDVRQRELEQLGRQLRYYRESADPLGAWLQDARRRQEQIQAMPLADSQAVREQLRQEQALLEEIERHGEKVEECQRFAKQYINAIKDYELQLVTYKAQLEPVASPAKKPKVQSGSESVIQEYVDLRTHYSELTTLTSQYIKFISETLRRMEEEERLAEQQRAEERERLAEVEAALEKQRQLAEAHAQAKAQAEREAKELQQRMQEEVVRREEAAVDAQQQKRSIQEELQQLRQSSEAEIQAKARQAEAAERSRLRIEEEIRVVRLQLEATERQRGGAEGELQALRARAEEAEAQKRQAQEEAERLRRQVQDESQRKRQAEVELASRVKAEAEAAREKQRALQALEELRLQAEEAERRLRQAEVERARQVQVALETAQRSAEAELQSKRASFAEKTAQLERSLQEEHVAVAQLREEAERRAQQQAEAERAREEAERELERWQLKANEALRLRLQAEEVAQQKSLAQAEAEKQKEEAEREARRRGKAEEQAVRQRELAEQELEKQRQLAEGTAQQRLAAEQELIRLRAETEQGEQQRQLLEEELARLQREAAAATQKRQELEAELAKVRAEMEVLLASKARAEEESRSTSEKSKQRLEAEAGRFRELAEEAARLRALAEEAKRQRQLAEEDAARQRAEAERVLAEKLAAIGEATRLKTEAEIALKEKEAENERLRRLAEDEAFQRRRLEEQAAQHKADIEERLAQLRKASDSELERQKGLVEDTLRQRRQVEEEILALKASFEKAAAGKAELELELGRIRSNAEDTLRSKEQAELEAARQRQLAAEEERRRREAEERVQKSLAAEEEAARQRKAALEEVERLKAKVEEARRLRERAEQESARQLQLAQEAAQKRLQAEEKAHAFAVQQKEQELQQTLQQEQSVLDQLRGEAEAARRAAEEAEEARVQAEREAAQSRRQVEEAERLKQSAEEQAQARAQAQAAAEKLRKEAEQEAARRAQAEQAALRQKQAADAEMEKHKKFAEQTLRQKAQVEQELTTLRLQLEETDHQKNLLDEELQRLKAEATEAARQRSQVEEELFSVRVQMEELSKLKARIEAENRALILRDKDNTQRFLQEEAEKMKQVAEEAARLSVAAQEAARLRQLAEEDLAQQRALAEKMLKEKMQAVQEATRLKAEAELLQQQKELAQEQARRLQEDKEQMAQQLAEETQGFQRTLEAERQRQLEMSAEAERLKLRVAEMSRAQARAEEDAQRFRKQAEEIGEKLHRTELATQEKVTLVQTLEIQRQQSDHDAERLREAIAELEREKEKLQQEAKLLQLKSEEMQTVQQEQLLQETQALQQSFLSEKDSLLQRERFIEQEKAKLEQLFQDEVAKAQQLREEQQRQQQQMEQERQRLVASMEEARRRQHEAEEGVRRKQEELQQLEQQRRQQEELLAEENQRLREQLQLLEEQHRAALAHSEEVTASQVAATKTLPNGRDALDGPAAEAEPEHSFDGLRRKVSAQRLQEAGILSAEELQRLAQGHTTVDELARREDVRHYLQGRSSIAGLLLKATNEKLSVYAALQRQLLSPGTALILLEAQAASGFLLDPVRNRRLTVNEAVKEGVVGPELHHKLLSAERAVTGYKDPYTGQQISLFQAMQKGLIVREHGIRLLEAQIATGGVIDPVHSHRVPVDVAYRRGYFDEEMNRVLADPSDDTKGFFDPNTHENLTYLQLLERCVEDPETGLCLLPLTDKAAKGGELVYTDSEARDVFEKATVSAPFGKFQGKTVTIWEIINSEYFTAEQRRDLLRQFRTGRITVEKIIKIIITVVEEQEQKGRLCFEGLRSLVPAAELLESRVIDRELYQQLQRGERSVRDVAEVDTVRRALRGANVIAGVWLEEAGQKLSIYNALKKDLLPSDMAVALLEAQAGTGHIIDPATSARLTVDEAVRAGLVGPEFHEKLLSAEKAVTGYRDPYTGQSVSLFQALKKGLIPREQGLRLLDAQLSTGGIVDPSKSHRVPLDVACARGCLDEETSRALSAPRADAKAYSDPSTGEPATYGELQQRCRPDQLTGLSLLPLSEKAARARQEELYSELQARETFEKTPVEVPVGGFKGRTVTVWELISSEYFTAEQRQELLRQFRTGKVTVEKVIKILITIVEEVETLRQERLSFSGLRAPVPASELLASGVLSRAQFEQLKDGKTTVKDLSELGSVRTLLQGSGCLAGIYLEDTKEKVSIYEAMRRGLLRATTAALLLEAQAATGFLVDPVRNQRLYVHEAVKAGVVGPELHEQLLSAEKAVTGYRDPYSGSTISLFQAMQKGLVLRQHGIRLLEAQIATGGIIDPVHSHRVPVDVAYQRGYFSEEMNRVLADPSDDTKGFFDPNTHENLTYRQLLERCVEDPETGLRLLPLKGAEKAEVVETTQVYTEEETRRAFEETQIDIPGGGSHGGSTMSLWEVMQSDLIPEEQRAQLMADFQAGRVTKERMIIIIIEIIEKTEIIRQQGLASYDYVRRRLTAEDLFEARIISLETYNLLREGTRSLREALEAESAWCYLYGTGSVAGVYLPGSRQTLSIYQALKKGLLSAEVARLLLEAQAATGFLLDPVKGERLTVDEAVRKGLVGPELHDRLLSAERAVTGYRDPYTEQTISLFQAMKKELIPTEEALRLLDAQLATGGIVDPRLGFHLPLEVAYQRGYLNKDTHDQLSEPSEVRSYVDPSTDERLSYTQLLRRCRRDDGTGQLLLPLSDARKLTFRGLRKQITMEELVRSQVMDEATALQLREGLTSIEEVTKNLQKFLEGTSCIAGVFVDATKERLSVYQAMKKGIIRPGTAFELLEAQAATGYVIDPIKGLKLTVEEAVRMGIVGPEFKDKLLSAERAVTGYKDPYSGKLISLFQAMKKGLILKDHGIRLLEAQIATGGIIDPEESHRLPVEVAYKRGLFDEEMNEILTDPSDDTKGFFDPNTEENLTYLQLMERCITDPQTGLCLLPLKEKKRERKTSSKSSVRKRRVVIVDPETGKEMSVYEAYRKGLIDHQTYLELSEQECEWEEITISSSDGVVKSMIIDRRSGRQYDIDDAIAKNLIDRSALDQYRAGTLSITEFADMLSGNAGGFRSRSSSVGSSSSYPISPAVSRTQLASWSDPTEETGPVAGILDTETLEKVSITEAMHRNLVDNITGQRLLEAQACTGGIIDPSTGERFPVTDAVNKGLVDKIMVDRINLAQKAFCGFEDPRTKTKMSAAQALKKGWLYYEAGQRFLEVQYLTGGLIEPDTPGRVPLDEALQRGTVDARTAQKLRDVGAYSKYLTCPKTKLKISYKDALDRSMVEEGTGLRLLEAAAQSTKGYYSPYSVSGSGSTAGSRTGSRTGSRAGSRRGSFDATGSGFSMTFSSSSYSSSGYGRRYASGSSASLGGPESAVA
# Chain of UniProt Q9UJZ1 (Q9UJZ1 whole entry): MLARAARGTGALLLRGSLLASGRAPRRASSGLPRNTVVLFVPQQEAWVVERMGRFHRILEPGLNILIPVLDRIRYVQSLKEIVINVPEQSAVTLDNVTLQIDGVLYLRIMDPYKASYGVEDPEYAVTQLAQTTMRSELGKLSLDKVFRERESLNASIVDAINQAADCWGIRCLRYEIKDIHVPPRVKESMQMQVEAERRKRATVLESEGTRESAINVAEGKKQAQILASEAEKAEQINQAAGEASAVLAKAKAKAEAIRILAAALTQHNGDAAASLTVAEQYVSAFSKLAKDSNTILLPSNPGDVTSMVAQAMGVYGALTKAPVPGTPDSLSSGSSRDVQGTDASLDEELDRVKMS
# Chain of UniProt P37108 (P37108 whole entry): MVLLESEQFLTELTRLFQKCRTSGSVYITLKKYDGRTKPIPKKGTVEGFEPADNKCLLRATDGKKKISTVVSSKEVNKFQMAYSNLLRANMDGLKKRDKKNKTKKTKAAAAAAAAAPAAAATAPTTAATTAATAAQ
row,Target,lysine labeling ratio R10:1
1,AKR1B1 (lysine site: K263) (UniProt P15121),8.32
2,STOML2 (lysine site: K145) (UniProt Q9UJZ1),3.01
3,UniProt Q15149 (lysine site: K2274),2.24
4,GPI (lysine site: K12) (UniProt P06744),0.867 (active)
5,LNPEP (lysine site: K624) (UniProt Q9UIQ6),0.72 (active)
6,UniProt Q15149 (lysine site: K746),2.49
7,CALD1 (lysine site: K605) (UniProt Q05682),3.32
8,TFRC (lysine site: K693) (UniProt P02786),5.63
9,ANPEP (lysine site: K104) (UniProt P15144),1.17 (active)
10,STOML2 (lysine site: K187) (UniProt Q9UJZ1),1.1 (active)
11,ROBO1 (lysine site: K490) (UniProt Q9Y6N7),2.81
12,ITGB1 (lysine site: K90) (UniProt P05556),3.53
13,CELSR2 (lysine site: K2300) (UniProt Q9HCU4),1.18 (active)
14,HM13 (lysine site: K61) (UniProt Q8TCT9),1.69 (active)
15,SHMT2 (lysine site: K409) (UniProt P34897),2.98
16,MTDH (lysine site: K195) (UniProt Q86UE4),1.36 (active)
17,VCL (lysine site: K453) (UniProt P18206),3.28
18,SRP14 (lysine site: K55) (UniProt P37108),1.02 (active)
19,DCTN2 (lysine site: K65) (UniProt Q13561),1.14 (active)
20,TKT (lysine site: K543) (UniProt P29401),9.07

row,Target,lysine labeling ratio R10:1
1,UniProt P02533 (lysine site: K293),2.74
2,EZR (lysine site: K523) (UniProt P15311),1.87 (active)
3,UniProt Q96JJ7 (lysine site: K119),3.06
4,THBS1 (lysine site: K201) (UniProt P07996),3.89
5,SPTAN1 (lysine site: K229) (UniProt Q13813),3.87
6,CACNA2D1 (lysine site: K690) (UniProt P54289),3.51
7,UniProt Q8WXI7 (lysine site: K13558),5.1
8,HNRNPU (lysine site: K551) (UniProt Q00839),1.98 (active)
9,UniProt Q8N441 (lysine site: K34),3.03
10,ITGA1 (lysine site: K1046) (UniProt P56199),0.547 (active)
11,RBMX (lysine site: K163) (UniProt P38159),3.88
12,UniProt P25705 (lysine site: K194),1.81 (active)
13,FAT1 (lysine site: K1542) (UniProt Q14517),2.78
14,LNPEP (lysine site: K923) (UniProt Q9UIQ6),5.14
15,HSPA8 (lysine site: K257) (UniProt P11142),3.1
16,SPTBN2 (lysine site: K1874) (UniProt O15020),5.9
17,MSLN (lysine site: K299) (UniProt Q13421),3.1
18,EDIL3 (lysine site: K429) (UniProt O43854),1.21 (active)
19,HSPA4 (lysine site: K686) (UniProt P34932),8.32
20,CHCHD3 (lysine site: K45) (UniProt Q9NX63),1.56 (active)
